Screens deposited in PubChem BioAssay by several laboratories.
A selection: hits, their analogues and other compounds. The true share with any hit is near 2.5%.
PG9 binder: binds the HIV-1 gp120 antibody PG9. actives 0.43% (n = 360,000). inhibition, % at 6.7 µM. TR-FRET gp120-PG9 antibody binding. AID 624416; in the data active means inhibition above about 8.5%
ABCB6 inh 2: human ABCB6 transporter inhibition | K562-ABCB6 porphyrin accumulation, flow cytometry, 1 h; stronger effect = lower value | fluorescence ratio to DMSO, % at 10 µM | actives 0.19% (n = 360,000) | AID 602162;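 active means fluorescence ratio to DMSO below 75%, the collection mean minus 3 SD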;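 further: signal is porphyrin accumulated inside mitochondria; 100% equals median channel fluorescence of DMSO control wells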
Target sequence (Q9NP58 whole entry, looked up): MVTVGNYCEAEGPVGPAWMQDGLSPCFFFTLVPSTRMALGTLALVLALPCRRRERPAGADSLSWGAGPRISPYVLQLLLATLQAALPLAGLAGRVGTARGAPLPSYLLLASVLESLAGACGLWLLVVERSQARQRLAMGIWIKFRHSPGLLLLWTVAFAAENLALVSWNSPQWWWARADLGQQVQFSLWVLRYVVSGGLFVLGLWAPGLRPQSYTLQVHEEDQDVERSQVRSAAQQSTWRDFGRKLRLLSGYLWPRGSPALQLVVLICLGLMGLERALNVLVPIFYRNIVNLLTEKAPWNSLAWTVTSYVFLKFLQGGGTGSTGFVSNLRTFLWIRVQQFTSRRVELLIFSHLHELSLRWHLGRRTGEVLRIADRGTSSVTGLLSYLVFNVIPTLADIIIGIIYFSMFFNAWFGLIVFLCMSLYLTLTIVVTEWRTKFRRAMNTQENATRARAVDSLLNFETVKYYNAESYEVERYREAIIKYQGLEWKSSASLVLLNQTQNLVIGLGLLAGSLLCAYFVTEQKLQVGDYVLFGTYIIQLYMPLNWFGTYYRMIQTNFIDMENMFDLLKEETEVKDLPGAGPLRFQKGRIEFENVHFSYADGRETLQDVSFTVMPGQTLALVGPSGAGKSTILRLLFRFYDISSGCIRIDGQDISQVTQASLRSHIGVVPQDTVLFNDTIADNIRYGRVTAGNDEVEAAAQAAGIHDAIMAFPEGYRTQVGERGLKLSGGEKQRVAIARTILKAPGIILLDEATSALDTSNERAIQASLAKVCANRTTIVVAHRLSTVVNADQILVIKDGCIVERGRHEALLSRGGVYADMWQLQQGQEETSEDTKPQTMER
Exocytosis inh: lytic granule exocytosis inhibition; inhibition, % at 10 µM; AID 651702; actives 0.66% (n = 360,000); TALL-104 LAMP-1 surface exposure, flow cytometry; cells stimulated with thapsigargin and PMA;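 active means inhibition above about 55%, limit read from the data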
rCAG binder: binds r(CAG) RNA repeats; AID 651821; actives 1.3% (n = 370,000); r(CAG) RNA repeat, TO-PRO-1 dye displacement fluorescence; inhibition, % at 3 µM;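 active means inhibition above the plate cutoff, the mean of all test compounds on that plate plus 3 SD, cut at about 35% in these data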;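 further: 0% = DMSO alone and 100% = 100 µM mitoxantrone as full dye displacement; higher means more dye released from RNA so lower well fluorescence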
ABCB6 blocker 1: human ABCB6 transporter inhibition; shares compounds with ABCB6 inh 2; K562-ABCB6 porphyrin accumulation, flow cytometry, 1 h; stronger effect = lower value; ratio response (% of DMSO), % at 10 µM; 700 tested, under 10 active; AID 602430;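 active means repeat-averaged ratio response below 75% of DMSO, the collection mean minus 3 SD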;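 further: median porphyrin fluorescence at 575 nm with 488 nm excitation from mitochondria; lower ratio means less porphyrin signal so ABCB6 inhibition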
K562 vector FC: activity in empty-vector K562 counter-screen for ABCB6 inhibitors. shares compounds with ABCB6 inh 2. K562 empty-vector cells, flow cytometry fluorescence, 1 h. percent response (fluorescence), % at 100 µM. 25 tested, under 10 active. AID 624484;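 active means compounds whose half-maximal effective concentration is below 100 µM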
An asterisk follows results filed as active; . = not tested or not shown.

SMILES	PG9 binder	ABCB6 inh 2	Exocytosis inh	rCAG binder	ABCB6 blocker 1	others
COc1ccc(CN2C(=O)Cc3c2nc(N)c2c(N)nc(N4CCOCC4)c(C#N)c32)cc1	-2.8	98.0	-2.8	27.3	.
COc1ccc(C(=O)/C=C(\Nc2ccc(F)cc2)c2ccc(OC)cc2OC)c(OC)c1	.	.	.	7.0	.
COc1ccc(-c2cnc(N)nc2-c2ccc(OC)cc2O)cc1	2.2	73.0*	5.4	2.2	98.0
CCN(CC)C(=O)Cn1cnc2sc(C(=O)Nc3cc(OC)c(OC)c(OC)c3)c(C)c2c1=O	1.0	97.0	-3.1	-6.9	102.0
COc1ccc(/C=C2/C(=O)OCc3cc(OC)c(OC)cc32)cc1	-1.8	65.0*	4.9	0.0	97.0
O=C(Nc1ccccn1)Nc1ccccc1Cl	-2.8	100.0	-15.1	-4.0	.
O=C(O)C1=C[C@@H](c2ccccc2)C[C@@H](OCCCCO)O1	-2.0	100.0	1.4	4.3	.
O=[N+]([O-])c1ccc(NCc2ccccc2N2CCC(CO)CC2)nc1	-0.4	99.0	7.6	-3.0	.
C/C=C1\COC(C(=O)NCCCN2CCCC2=O)(C(F)(F)F)C=C1C=C(C)C (configuration not stated)	0.8	104.0	12.0	-1.6	.
CCc1c(C)sc2nc3c(C(=O)N4CCOCC4)cc(C(=O)c4cc(F)ccc4O)cn3c(=O)c12	0.0	97.0	-9.5	4.2	.
O=C(c1ccc(COc2ccccc2Br)o1)N1N=C(C(F)F)CC1(O)C(F)F (configuration not stated)	0.6	96.0	-3.2	4.4	101.0
Cc1c(C#N)c(NC(=O)C(C)C)n(Cc2ccccc2)c1C	1.6	74.0*	-7.0	0.6	103.0
CCC(Oc1ccccc1)C(=O)Nc1ccc(S(=O)(=O)Nc2ncccn2)cc1 (configuration not stated)	-2.4	99.0	-7.2	5.7	.
Cc1nn(-c2ccccc2)c(N)c1Sc1ccccc1[N+](=O)[O-]	0.3	46.0*	-2.4	2.0	102.0
CC1(C(=O)NS(=O)(=O)c2ccc(C#N)cc2)CCN1C(=O)C1(c2ccccc2)CCCC1 (configuration not stated)	-2.1	101.0	-2.0	23.2	100.0
Cc1ccc(S(=O)(=O)Cn2cnnn2)cc1	2.4	60.0*	1.9	1.9	100.0
Cn1c(SCC(=O)N2CCOCC2)nnc1-c1ccc(Cl)cc1Cl	1.9	73.0*	0.6	-2.7	103.0
Cc1nc2c(C(=O)N3CCCC3)cnn2c(C)c1Cc1c(F)cccc1Cl	-1.6	95.0	-0.2	-0.6	97.0
COC(=O)c1ccccc1-c1ccc(/C=C2\C(=O)N(c3ccccc3)N=C2c2ccccc2)o1	-0.5	106.0	-0.9	7.8	.
O=C(OCN1C(=O)c2ccccc2C1=O)C1CCCCC1	1.0	99.0	-2.1	0.3	.
COc1ccc(C(CNC(=O)COc2cccc(C(F)(F)F)c2)N2CCCC2)cc1 (configuration not stated)	0.1	104.0	-3.1	1.0	.
COc1ccc(OC)c(S(=O)(=O)NC(=O)C2(C)CCN2C(=O)Cc2ccccc2Cl)c1 (configuration not stated)	0.7	97.0	0.6	3.6	98.0
CCCC(=O)N1CCCC1(C)C(=O)Nc1ccc2cn[nH]c2c1 (configuration not stated)	2.4	83.0	3.2	-0.3	.
COc1ccccc1-c1cc(NC=O)c2ncc(-c3ccc(S(C)(=O)=O)cc3)n2c1	1.8	82.0	-2.1	9.1	.
C#CCOc1ccccc1CNC1CCN(Cc2ccccc2)CC1	-0.7	57.0*	48.0	-4.7	98.0
SMILES	PG9 binder	ABCB6 inh 2	Exocytosis inh	rCAG binder	ABCB6 blocker 1	others
Fc1ccccc1OCCCN1CCOCC1	1.4	74.0*	-2.4	-1.6	99.0
O=C(Nc1ccc(Nc2ccccc2)cc1)Nc1ccccc1Cl	-2.0	10.0*	2.5	12.2	100.0
COc1ccc(S(=O)(=O)Cc2ccc(C(=O)N3CCC(C(N)=O)CC3)o2)cc1	-1.2	101.0	-3.6	-1.0	.
CCCCc1ccc(NC(=O)CSc2nc(=O)n(CCN(C)C)c3c2CCC3)cc1	-0.2	96.0	52.9	-6.0	.
CC(=O)CSc1nnc(-c2ccc(S(=O)(=O)N3CCCC3)cc2)n1C	1.5	95.0	2.6	0.4	.
CCN(CC)S(=O)(=O)c1cccc(-c2nnc(SCC(=O)NCCC3=CCCCC3)n2N)c1	-2.8	71.0*	0.1	-9.3	100.0
O=c1cc(CO)oc(CN2CCN(c3ccccc3)CC2)c1O	1.0	73.0*	-1.0	-0.2	101.0
Cc1ccccc1CSCCNS(C)(=O)=O	-1.0	44.0*	2.2	-1.0	105.0
Cc1cc(N2C(=O)CC(Cc3ccccc3)C2=O)no1 (configuration not stated)	1.0	72.0*	-3.7	1.1	101.0
Cc1ccnc(NC(=O)CCNC(=O)c2ccccc2Cl)c1	2.2	89.0	0.7	-2.4	.
CSCCNC(=O)C1(C)CCN1C(=O)CCc1ccccc1 (configuration not stated)	-2.9	103.0	4.6	-0.2	.
COc1ccc(OC)c(NC(=O)c2nc(S(=O)(=O)Cc3ccccc3)ncc2Cl)c1	2.5	83.0	34.9	7.9	.	K562 vector FC=594.0
COc1ccc(NC(=O)c2nc(S(=O)(=O)Cc3cccc(C)c3)ncc2Cl)c(OC)c1	-0.8	151.0	24.2	1.5	.	K562 vector FC=271.4
CCOC(=O)N1CCN(S(=O)(=O)c2ccc(F)c(C(=O)Nc3cccc(C)c3C)c2)CC1	1.5	72.0*	2.3	-2.1	99.0
COc1ccc(CC/C(C)=N\NC(N)=O)cc1	-3.2	100.0	4.0	0.6	.
COc1ccc(-n2c(SCC(=O)Nc3cc(C)on3)nc3c(c2=O)SC(C)C3)cc1 (configuration not stated)	-0.5	99.0	3.3	4.6	.
O=C(O)c1ccc(N/N=C/c2cc3ccccc3nc2Cl)cc1	-8.9	100.0	-1.1	11.9	.
Cc1ccc(NC(=O)Nc2ccon2)cc1	0.5	10.0*	2.5	-3.1	99.0
Cc1cccc(CN2CCN(C(C)C(=O)NC(C)c3ccccc3)CC2)c1 (configuration not stated)	-0.7	101.0	17.6	-7.2	.
COc1ccc(NC(=O)Cc2ccc(Cl)cc2)cc1NC(=O)c1ccco1	2.8	60.0*	-1.0	3.8	96.0
COc1ccc(S(=O)(=O)n2ccc(-c3ccc(OCCN(C)c4ccccn4)cc3)n2)cc1	1.4	73.0*	1.6	4.4	100.0
COC(=O)[C@]12C[C@H](CC(=O)NCCCN3CCCC3=O)C(=O)N(Cc3ccccc3)C1=C[C@H](COCc1ccccc1)O[C@@H]2C	.	.	.	-0.3	.
